{"source": "PubChem BioAssay AID1851", "about": "(National Center for Advancing Translational Sciences (NCATS), 2009)", "note": "Screen size: about 16,000 compounds; about 5,700 (36%) were called active. Inconclusive results (about 24%) are left out. The list shows a part of the results. A number with no mark means an inactive call. The call rests on the fitted dose curve; in most records, active means well fitted curve in the direction sought with a large enough effect; inconclusive means small, poorly fitted or top-dose-only effect, or effect the other way; inactive means no such curve, though single readings can be large or run the other way. On the % scale 0 is the no-effect control and ±100 the full control effect."}
{"biological_target": "Cytochrome P450 1A2 (Homo sapiens) (UniProt P05177)", "sequence (P05177 whole entry, looked up)": "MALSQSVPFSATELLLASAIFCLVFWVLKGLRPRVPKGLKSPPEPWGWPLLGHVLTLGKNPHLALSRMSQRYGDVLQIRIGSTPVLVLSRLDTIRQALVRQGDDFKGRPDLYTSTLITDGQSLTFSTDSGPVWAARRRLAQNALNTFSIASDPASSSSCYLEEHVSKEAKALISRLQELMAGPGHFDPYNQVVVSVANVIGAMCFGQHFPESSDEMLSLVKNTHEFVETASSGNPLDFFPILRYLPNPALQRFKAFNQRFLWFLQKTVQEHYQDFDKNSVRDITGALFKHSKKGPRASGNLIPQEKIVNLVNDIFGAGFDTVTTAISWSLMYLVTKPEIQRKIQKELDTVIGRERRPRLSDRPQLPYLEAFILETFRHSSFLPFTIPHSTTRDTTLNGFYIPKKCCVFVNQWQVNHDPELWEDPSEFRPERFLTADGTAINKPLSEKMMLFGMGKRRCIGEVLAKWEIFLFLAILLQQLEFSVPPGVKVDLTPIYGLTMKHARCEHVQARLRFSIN", "experiment": "Cytochrome panel assay with activity outcomes", "conditions": "recombinant CYP, pro-luciferin dealkylation, luminescence, p450-cyp1a2; series mostly up to 57.1 µM"}
{"smiles": "CCOC(=O)c1c(C)[nH]c2ccc3c(c12)CN1CCc2cc(OC)ccc2[C@@H]1O3", "AC50": "0.158 µM (active)"}
{"smiles": "CCOC(=O)c1c2c(n3ccccc13)C(=O)c1ccccc1C2=O", "AC50": "0.1 µM (active)"}
{"smiles": "CCOC(=O)c1oc2nc(CC(C)C)c3c(c2c1N)CCC3", "AC50": "0.891 µM (active)"}
{"smiles": "Cc1cc(C)n(-c2nc(Nc3ccccc3C)nc(-n3nc(C)cc3C)n2)n1", "AC50": "inactive"}
{"smiles": "COc1ccc(Oc2c(Cl)cnn(-c3ccccc3)c2=O)cc1", "AC50": "7.08 µM (active)"}
{"smiles": "CCCC[C@@H]1C[C@H]1C(NC(=O)c1ccccc1)c1ccccc1", "note": "(some centres not stated)", "AC50": "2.51 µM (active)"}
{"smiles": "Cc1ccc(S(=O)(=O)Nc2nc(C)c(NC(=O)Nc3ccc(Cl)cc3Cl)s2)cc1", "AC50": "inactive"}
{"smiles": "N=C(N)SCCc1cnc[nH]1", "AC50": "inactive"}
{"smiles": "CN1CCN(C(=O)C(C(=O)c2ccc(F)cc2)n2ccccc2=O)CC1", "note": "(configuration not stated)", "AC50": "inactive"}
{"smiles": "[O-][N+]1(CC[N+]2([O-])CCCCC2)CCCCC1", "activity, negative = inhibition": "-3.29% [at 11.4 µM]"}
{"smiles": "FC(F)(F)c1nnc2c(Sc3ccc(Cl)cc3)nc3ccccc3n12", "AC50": "0.1 µM (active)"}
{"smiles": "CCCCCn1c(=O)c(C(=O)c2ccccc2)nc2ccccc21", "AC50": "0.708 µM (active)"}
{"smiles": "O=c1c(-c2ccc(Cl)cc2)nc2cnc(N3CCNCC3)nc2n1Cc1cccs1", "AC50": "12.6 µM (active)"}
{"smiles": "COc1cc(N=c2ssnc2Cl)cc(OC)c1OC", "AC50": "3.16 µM (active)"}
{"smiles": "Cc1cc(NC(=O)c2ccc(S(=O)(=O)N(C)C)cc2)n(-c2ccccn2)n1", "AC50": "inactive"}
{"smiles": "COc1ccccc1-c1nc(N(C)Cc2ccco2)c2ccccc2n1", "AC50": "0.501 µM (active)"}
{"smiles": "Cc1occc1C(=O)NNC(=O)Cc1ccccc1", "AC50": "inactive"}
{"smiles": "COc1ccccc1CNc1ncncc1-c1ccoc1", "AC50": "1.26 µM (active)"}
{"smiles": "Cc1ccc(CCNC(=O)C2CC(c3ccccc3[N+](=O)[O-])=NO2)cc1", "note": "(configuration not stated)", "AC50": "6.31 µM (active)"}
{"smiles": "Cc1cc2ccccc2c[n+]1CC(O)C[n+]1cc2ccccc2cc1C", "activity, negative = inhibition": "-17.4% [at 11.4 µM]"}
{"smiles": "C=CCSc1nc2ccccc2n1C(=O)/C=C/c1cc(OC)c(OC)c(OC)c1", "AC50": "7.08 µM (active)"}
{"smiles": "COCC(=O)N1CCC[C@@]2(CCN(Cc3ccccc3)C2)C1", "AC50": "inactive"}
{"smiles": "O=C(Nc1cccc(-c2nc3ccccc3s2)c1)c1ccc2c(c1)OCO2", "AC50": "2 µM (active)"}
{"smiles": "O=C(c1cnccn1)N1CCC2(CC1)CN(c1ccncc1)C2", "AC50": "inactive"}
{"smiles": "O=c1nc(-c2ccccc2)n(-c2ccccc2)c2ncccc12", "AC50": "inactive"}
{"smiles": "CCOc1ccc(C(F)(F)F)cc1NC(=O)c1ccc(OC)c([N+](=O)[O-])c1", "AC50": "3.55 µM (active)"}
{"smiles": "Cc1noc(C)c1-c1nccc(N(C)Cc2ccco2)n1", "AC50": "2 µM (active)"}
{"smiles": "Cc1nc2cccc([N+](=O)[O-])c2n1CCCN(C)C", "activity, negative = inhibition": "-16.9% [at 11.4 µM]"}
{"smiles": "CC(=O)c1ccc(NC(=O)C2(c3ccccc3)CCOCC2)cc1", "AC50": "inactive"}
{"smiles": "O=S(=O)(c1ccccc1)N1CCC2(CCN(Cc3ccccc3)CC2)CC1", "AC50": "inactive"}
{"smiles": "Cc1ccc(S(=O)(=O)Oc2ccc(C3C4=C(CCCC4=O)OC4=C3C(=O)CCC4)cc2)cc1", "AC50": "inactive"}
{"smiles": "COc1cccc(-c2cncnc2-n2ccnc2)c1", "AC50": "0.1 µM (active)"}
{"smiles": "Cc1nc2ncnn2c(C)c1CCC(=O)Nc1ccc(S(=O)(=O)N2CCCCCC2)cc1", "AC50": "inactive"}
{"smiles": "NCC[C@H]1CCC[C@H](CCN)N1", "AC50": "inactive"}
{"smiles": "Cc1cc(NC(=O)CSc2n[nH]c(-c3cccs3)n2)no1", "AC50": "2.51 µM (active)"}
{"smiles": "CCOc1cc2[nH]c(=O)n(CCCC(=O)NCc3ccc(OC)cc3)c(=O)c2cc1OCC", "AC50": "inactive"}
{"smiles": "COc1ccc(-c2nc3cnc(Oc4cccc(Cl)c4)nc3n(C[C@H]3CCCO3)c2=O)cc1", "AC50": "5.01 µM (active)"}
{"smiles": "CCC(C)NC(=O)C1c2cc(OC)c(OC)cc2C(=O)N(C)C1c1cccs1", "note": "(configuration not stated)", "AC50": "inactive"}
{"smiles": "CCCCCN(CCCCC)C(=O)[C@H](CCC(=O)O)NC(=O)c1ccc(Cl)c(Cl)c1", "AC50": "inactive"}
{"smiles": "c1ccc2c(c1)C(=Nc1ccc(N=C3c4ccccc4-c4ccccc43)cc1)c1ccccc1-2", "activity, negative = inhibition": "-19.6% [at 2.29 µM]"}
{"smiles": "CCCC[P+](CCCC)(CCCC)Cc1ccc(NC(=O)[C@@H](Cc2ccc3ccccc3c2)NC(=NC2CCCCC2)NC2CCCCC2)cc1", "AC50": "31.6 µM (active)"}
{"smiles": "COC(=O)c1ccc(C23CC2(C(NP(=O)(c2ccccc2)c2ccccc2)c2ccccc2)C3)cc1", "note": "(configuration not stated)", "AC50": "15.8 µM (active)"}
{"smiles": "CCCCC(=O)Nc1nnc(SCC(=O)NC2CCCC2)s1", "AC50": "inactive"}
{"smiles": "COc1cccc(-c2noc(-c3cccnc3)n2)c1", "AC50": "2.82 µM (active)"}
{"smiles": "O=C(NC1CCCC1)c1cccnc1N1CCCCCC1", "AC50": "15.8 µM (active)"}
{"smiles": "Cc1ccc(-n2cnc(=O)c3cccnc32)cc1", "AC50": "inactive"}
{"smiles": "CN1/C(=C\\C=[N+](C)c2ccccc2)C(C)(C)c2ccccc21", "AC50": "inactive"}
{"smiles": "Cc1ccc(O)c(-c2cc(C(F)(F)C(F)F)nc(-c3ccccc3)n2)c1", "AC50": "2.82 µM (active)"}
{"smiles": "COC(=O)C/C=C\\[C@@H](C)[C@@H](/C=N\\OC[C@@H]1O[C@H](c2ccccc2)C=C[C@@H]1Oc1ccc(OC)cc1)OC", "activity, negative = inhibition": "10.1% [at 11.4 µM]"}
{"smiles": "CC(=O)N1CCC[C@@]2(CCN(Cc3ccccc3)C2)C1", "AC50": "inactive"}
{"smiles": "Cc1ccc(NCCC(=O)c2ccc(Cl)cc2)cc1C", "AC50": "0.631 µM (active)"}
{"smiles": "CC1(C)CCCN(C(=O)c2coc(=O)c(Br)c2)C1", "AC50": "inactive"}
{"smiles": "Cc1nc(-c2cccnc2)sc1C(=O)Nc1ccc(Cl)cc1", "AC50": "2.51 µM (active)"}
{"smiles": "COc1cc(C2C(C#N)=C(N)N(Nc3ccccc3)C3=C2C(=O)CC(C)(C)C3)ccc1OCc1cccc(F)c1", "note": "(configuration not stated)", "AC50": "inactive"}
{"smiles": "Cc1nc2c(C(=O)N3CCOCC3)cnn2c(C)c1Cc1ccc(Cl)cc1", "AC50": "15.8 µM (active)"}
{"smiles": "CCOc1ccc(CCNC(=O)CCCN2C(=O)c3ccccc3C2=O)cc1OCC", "AC50": "inactive"}
{"smiles": "NCc1nnn(Cc2ccccc2)c1N", "activity, negative = inhibition": "2.27% [at 11.4 µM]"}
{"smiles": "CCN(CC)CCCCCCCCOC(=O)c1cc(OC)c(OC)c(OC)c1", "AC50": "inactive"}
{"smiles": "CCOC(=O)N1CCN(C(=O)CNCc2cccs2)CC1", "AC50": "inactive"}
{"smiles": "Cc1onc(-c2ccccc2Cl)c1C(=O)Nc1nnc(Cc2ccc(Cl)cc2)s1", "AC50": "inactive"}
{"smiles": "CC(C)C[C@H]1C(=O)N2CCC[C@@H]2[C@]2(O)O[C@](NC(=O)[C@@H]3C=C4c5cccc6[nH]c(Br)c(c56)C[C@H]4N(C)C3)(C(C)C)C(=O)N12", "AC50": "inactive"}
{"smiles": "CC(CO)Nc1nc(SCc2ccccc2)nc2sc3c(c12)CCC3", "note": "(configuration not stated)", "AC50": "0.2 µM (active)"}
